The record followed here is PubChem BioAssay.

Assay [1] in a line: resazurin metabolic signal in HepG2 cells – cell-based, resazurin fluorescence, 24 h, PK04 Diversity Set, profiling panel (AID 1172). The settings on record: HepG2 viability, higher = more signal.
Assay [2] in a line: budding yeast growth changes without added modifier – OD600, strain BY4716, 24 h, basal condition, primary screen (AID 1173). As to conditions: S. cerevisiae BY4716 growth, OD600, 24 h; higher = more signal, called active from +8 up or from −8 down.
A short description of assay [3]: viability profiling in MM1S myeloma cells – cell-based, resazurin fluorescence, basal, 24 h, PK04 Diversity Set, profiling panel (AID 1174).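 Also: MM1S multiple myeloma cell line.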 As to conditions: higher = more signal, called active from +8 up or from −8 down.
In assay [4] the target is Dihydroorotate dehydrogenase (quinone), mitochondrial (Plasmodium falciparum (isolate 3D7)) (UniProt Q08210). Briefly: inhibition of P. falciparum DHODH – biochemical, C-terminal His tag, absorbance 600 nm, primary screen (AID 1175).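 Also: recombinant parasite enzyme with a five histidine tag at its C terminus.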 The settings on record: PfDHODH enzyme, DCIP absorbance 600 nm; higher = more signal, called active from +8 up or from −8 down.
Dihydroorotate dehydrogenase (quinone), mitochondrial (Plasmodium falciparum (isolate 3D7)), sequence (Q08210 whole entry, looked up): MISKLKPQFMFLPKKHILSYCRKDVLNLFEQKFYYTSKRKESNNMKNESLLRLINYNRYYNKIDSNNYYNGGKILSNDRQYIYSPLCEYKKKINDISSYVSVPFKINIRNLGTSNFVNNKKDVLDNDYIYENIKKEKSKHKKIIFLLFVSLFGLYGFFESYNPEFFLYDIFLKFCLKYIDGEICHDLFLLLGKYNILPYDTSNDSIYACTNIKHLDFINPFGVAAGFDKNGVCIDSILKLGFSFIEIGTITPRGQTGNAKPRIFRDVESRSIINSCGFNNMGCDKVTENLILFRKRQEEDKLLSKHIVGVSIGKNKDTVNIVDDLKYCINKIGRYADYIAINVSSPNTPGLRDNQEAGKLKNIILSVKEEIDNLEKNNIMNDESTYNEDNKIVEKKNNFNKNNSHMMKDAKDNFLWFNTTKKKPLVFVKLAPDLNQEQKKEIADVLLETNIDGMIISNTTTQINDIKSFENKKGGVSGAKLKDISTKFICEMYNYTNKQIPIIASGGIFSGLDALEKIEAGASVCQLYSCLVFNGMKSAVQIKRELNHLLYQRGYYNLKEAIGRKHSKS
Assay [5] can be described thus: inhibition of PAO1 biofilm formation – strain PAO1, LB-PBS medium, absorbance 600 nm, primary screen (AID 1176). The settings on record: P. aeruginosa PAO1 growth/biofilm, A600, 12 h; higher = more signal.
A short description of assay [6]: growth modulation of vineyard yeast isolate – strain RM11-1a, OD600, basal, 24 h, primary screen (AID 1177).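 Also: cultures grown under basal conditions with no added stressor.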 As to conditions: S. cerevisiae RM11-1a growth, OD600, 24 h; higher = more signal, called active from +8 up or from −8 down.
Assay [7] in a line: growth of efflux-deficient E. coli DRC39 – strain DRC39, OD650, 24 h, E. coli filamentation inducers, primary screen (AID 1178).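 Also: growth measured as culture turbidity by optical density at 650 nm.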 As to conditions: E. coli DRC39 acrAB, higher = more signal, called active from +8 up or from −8 down.
Assay [8] in a line: growth of efflux-deficient E. coli DRC39 – strain DRC39, OD650, 48 h, E. coli filamentation inducers, primary screen (AID 1179).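 Also: screen aims at cell division blockers that make cells filament.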 As to conditions: E. coli DRC39 delta-acrAB growth, higher = more signal, called active from +8 up or from −8 down.
The nature of assay [9]: viability profiling in RPMI8226 myeloma cells – cell-based, resazurin fluorescence, basal, 24 h, PK04 Diversity Set, profiling panel (AID 1180).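 Also: RPMI8826 multiple myeloma cell line at 5000 cells per well.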 As to conditions: higher = more signal. Background: Resazurin is reduced to fluorescent resorufin, in cell work by metabolically active cells.
Assay [10] concerns the target E3 ubiquitin-protein ligase XIAP (Homo sapiens) (UniProt P98170). In words: small molecules binding XIAP protein – biophysical, small-molecule microarray, fluorescence 635 nm, primary screen (AID 1181).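 Also: score merges 667 nm emission and signal to noise over triplicate slides.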 As to conditions: higher = more signal.
Assay [11] deals with XIP peptide (Xip251-270) binding. Briefly: XIP fragment 251-270 binding compounds – biochemical, small-molecule microarray, fluorescence 635/667 nm, 0.1 µg/mL protein, primary screen (AID 1182). The settings on record: fluorescent protein binding, 635 nm, higher = more signal, called active from +8 up or from −8 down.
Another assay concerns XIP peptide (Xip251-270). In words: compounds binding XIP fragment 251-270 – biochemical, small-molecule microarray, fluorescence 635/667 nm, 0.5 µg/mL protein, primary screen (AID 1183). As to conditions: fluorescence 635 nm, higher = more signal.
Assay [12] is described as follows: blood-stage malaria parasite viability loss – strain 3D7, DAPI fluorescence, 100 nL, primary screen (AID 1184).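 Also: parasites grown inside human red blood cells in medium with human serum.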 The settings on record: P. falciparum 3D7 growth, 3 d, higher = more signal.
The target in assay [13] is Homeobox protein Hox-A13 (Mus musculus) (UniProt Q62424). Briefly: disruptors of Hoxa13 oligonucleotide interaction – biochemical, fluorescence polarization, labeled oligonucleotide, primary screen (AID 1185). As to conditions: Hoxa13:DNA binding, 15 min, higher = more signal, called active from +8 up or from −8 down.
Homeobox protein Hox-A13 (Mus musculus), sequence (Q62424 whole entry, looked up): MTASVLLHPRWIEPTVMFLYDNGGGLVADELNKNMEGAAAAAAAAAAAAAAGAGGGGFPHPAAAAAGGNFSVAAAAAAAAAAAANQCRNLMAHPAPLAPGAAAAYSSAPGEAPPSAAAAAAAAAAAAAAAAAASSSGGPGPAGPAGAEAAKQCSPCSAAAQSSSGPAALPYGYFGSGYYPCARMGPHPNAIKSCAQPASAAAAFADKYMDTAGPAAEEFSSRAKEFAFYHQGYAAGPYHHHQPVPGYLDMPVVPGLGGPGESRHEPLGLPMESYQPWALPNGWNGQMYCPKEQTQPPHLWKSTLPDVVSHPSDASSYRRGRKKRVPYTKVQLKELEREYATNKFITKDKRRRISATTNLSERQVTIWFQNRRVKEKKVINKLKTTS
Assay [14] can be described thus: blockers of DNA damage checkpoint Chk1 activation – imaging, HeLa, hydroxyurea, phospho-Chk1 antibody, percent positive cells, primary screen (AID 1186). As to conditions: hydroxyurea-induced phospho-Chk1 immunofluorescence imaging, higher = more signal.
Assay [15] can be described thus: blockers of DNA damage checkpoint Chk1 activation – imaging, HeLa, hydroxyurea, phospho-Chk1 nuclear intensity, primary screen (AID 1187). As to conditions: hydroxyurea-induced phospho-Chk1 immunofluorescence imaging, higher = more signal.

Activity calls are given as the source filed them. Unless noted, no rule for the calls is given here.

E3 ubiquitin-protein ligase XIAP (Homo sapiens), sequence (P98170 whole entry, looked up, the tested form may be a part): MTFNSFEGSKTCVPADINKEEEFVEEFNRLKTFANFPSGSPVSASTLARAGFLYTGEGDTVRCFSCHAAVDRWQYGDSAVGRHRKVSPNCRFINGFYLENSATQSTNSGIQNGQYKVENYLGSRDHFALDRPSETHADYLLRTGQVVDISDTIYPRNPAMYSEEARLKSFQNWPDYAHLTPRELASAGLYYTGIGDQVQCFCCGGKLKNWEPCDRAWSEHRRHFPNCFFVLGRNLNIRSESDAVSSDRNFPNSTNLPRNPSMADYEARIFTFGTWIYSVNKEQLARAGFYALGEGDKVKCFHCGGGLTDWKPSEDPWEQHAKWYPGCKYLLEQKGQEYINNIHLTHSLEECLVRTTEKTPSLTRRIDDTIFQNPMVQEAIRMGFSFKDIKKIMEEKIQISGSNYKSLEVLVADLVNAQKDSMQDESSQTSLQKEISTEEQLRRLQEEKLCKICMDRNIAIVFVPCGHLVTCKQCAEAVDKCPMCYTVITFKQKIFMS

In the case of `COc1cc(NN2C(C(O)c3ccco3)C=CC3C(=O)N(C)C(=O)C32)cc(OC)c1OC` (centres undefined), the z-score was -1.41 in assay [1]; 0.753 (inactive) in assay [2]; -1.76 (inactive) in assay [3]; 0.711 (inactive) in assay [5]; 0.322 (inactive) in assay [6]; -1.02 (inactive) in [7]. The z-score in assay [8] is -0.941 (inactive); in assay [9] it was -1.98; in assay [12], -0.188; in assay [13], -3.41 (inactive); in assay [14], 0.476 (inactive); in assay [15], 0.18 (inactive). Also, the composite z-score is -0.139 (inactive) in assay [4], 0.391 in [10], -0.0656 (inactive) in assay [11] and -0.423 in the assay with XIP peptide (Xip251-270).
Regarding `CCOC(=O)C[C@H]1[C@H](OC(=O)c2ccc(C(=O)c3ccccc3)cc2)[C@@H](NC(=O)CC(C)C)c2cc(OCCCO)ccc2N1C(=O)c1ccccc1`, the z-score in assay [1] was -0.358; in [2], 0.325 (inactive); in assay [3], 0.0303 (inactive); in assay [5], 0.714 (inactive); in [6], -0.0649 (inactive); in assay [7] it was -0.794 (inactive). For the same molecule, the z-score in [8] was -0.717 (inactive); in assay [9], -0.281; in [12] it was 1.38; in assay [13] it was -3.51 (inactive); in [14], 0.309 (inactive); in assay [15], -0.0385 (inactive). Also, the composite z-score in assay [4] was -0.235 (inactive); in assay [10] it was -0.0773; in assay [11] it was 0.786 (inactive); in the assay with XIP peptide (Xip251-270) it was 0.671.
Take `COC(=O)C1=CC(CCCO)=CC(c2cccs2)N(Cc2cccc(OC(F)(F)F)c2)C=C1C(=O)OC` (centres undefined): the z-score was -0.872 in assay [1]; -0.487 (inactive) in assay [2]; -1.46 (inactive) in assay [3]; 0.82 (inactive) in assay [5]; 0.0036 (inactive) in assay [6]; 0.581 (inactive) in [7]. Moreover, the z-score is 0.153 (inactive) in assay [8]; -1.16 in assay [9]; -1.78 in [12]; -7.24 (inactive) in assay [13]; 0.128 (inactive) in assay [14]; 0.39 (inactive) in assay [15]. The composite z-score is -3.05 (inactive) in assay [4], -0.0756 in [10], 0.348 (inactive) in assay [11] and 0.706 in the assay on XIP peptide (Xip251-270).
In the case of `C=CCNC(=O)[C@@H]1[C@H]2C(=O)O[C@H](c3ccccc3)[C@H](c3ccccc3)N2[C@H](c2ccccc2OCCO)[C@@]12C(=O)N(C(=O)OCCOC)c1ccc(C#CC3(O)CCCCCC3)cc12`, the z-score is -0.405 in assay [1]; 0.605 (inactive) in [2]; -2.57 (inactive) in assay [3]; 2.12 (inactive) in assay [5]; 0.766 (inactive) in assay [6]; 0.0265 (inactive) in [7]. Moreover, the z-score in assay [8] was -0.609 (inactive); in [9] it was -3.27; in assay [12], -2.21; in [13], -2.56 (inactive); in assay [14], -0.0659 (inactive); in [15] it was 0.294 (inactive). Besides, the composite z-score in assay [4] is -1.91 (inactive); in assay [10], 0.133; in [11], 0.99 (inactive); in the assay on XIP peptide (Xip251-270), 0.674.
With `COC(=O)C(CC#Cc1ccc2c(c1)[C@]1(C(=O)N2)[C@H](c2ccc(O)cc2)N2[C@H](c3ccccc3)[C@H](c3ccccc3)OC(=O)[C@H]2[C@@H]1C(=O)NC[C@H](O)c1ccccc1)C(=O)OC`, the z-score was -0.0495 in assay [1]; 0.677 (inactive) in assay [2]; -0.275 (inactive) in assay [3]; 0.87 (inactive) in [5]; 0.379 (inactive) in assay [6]; 0.062 (inactive) in assay [7]. The z-score in assay [8] was -0.138 (inactive); in assay [9], -1.37; in assay [12], 0.452; in assay [13], -3 (inactive); in [14], -0.0427 (inactive); in [15] it was -0.171 (inactive). Moreover, the composite z-score is -3.93 (inactive) in assay [4], -0.0013 in assay [10], 0.646 (inactive) in assay [11] and 0.42 in the assay on XIP peptide (Xip251-270).
As to `CCCCC(CC)C(O)C1C=CC2C(=O)N(c3ccccc3)C(=O)C2N1Nc1ccc(C#N)cc1` (centres undefined), the z-score in assay [1] was -0.0318; in assay [2], -0.847 (inactive); in assay [3] it was -0.67 (inactive); in assay [5] it was 1.7 (inactive); in assay [6] it was 0.913 (inactive); in assay [7], 0.248 (inactive). Further, the z-score in [8] is 0.0706 (inactive); in assay [9], -0.661; in assay [12] it was 0.128; in assay [13] it was -1.83 (inactive); in assay [14], -0.185 (inactive); in [15], -0.153 (inactive). The composite z-score in [4] was 0.215 (inactive); in assay [10], 0.212; in [11], 0.742 (inactive); in the assay with XIP peptide (Xip251-270) it was 0.784.
On to `COC(=O)c1c(CC[C@@H](CO)NC(=O)N2CCC[C@H]2Cn2cc(C3(O)CCCCC3)nn2)oc(C(C)=O)c1C(=O)OC`, for which the z-score was -0.089 in assay [1]; -0.212 (inactive) in assay [2]; -0.66 (inactive) in assay [3]; -0.546 (inactive) in [5]; -0.37 (inactive) in assay [6]; 0.294 (inactive) in assay [7]. For the same molecule, the z-score in assay [8] is -0.0642 (inactive); in [9], -0.302; in [12], -0.373; in [13], -4.77 (inactive); in assay [14], -0.125 (inactive); in assay [15] it was -0.0208 (inactive). Also, the composite z-score in assay [4] is -0.0366 (inactive); in assay [10], -0.0448; in [11] it was 0.812 (inactive); in the assay with XIP peptide (Xip251-270) it was 0.499.
For the molecule `CO[C@H]1O[C@H](CO)[C@@H](OC(=O)Nc2ccc3c(c2)OCO3)[C@H](OC(=O)Nc2ccc3c(c2)OCO3)[C@@H]1OC(=O)Nc1ccc2c(c1)OCO2`, the z-score in assay [1] is -0.907; in assay [2], 1.44 (inactive); in assay [3], -0.309 (inactive); in [5], 1.05 (inactive); in assay [6] it was 1.81 (inactive); in assay [7], 1.01 (inactive). Also, the z-score was -0.147 (inactive) in assay [8]; -0.472 in assay [9]; -2.31 in assay [12]; -4.7 (inactive) in assay [13]; -0.187 (inactive) in [14]; -0.119 (inactive) in assay [15]. For the same molecule, the composite z-score in [4] is -0.732 (inactive); in [10] it was 0.374; in [11], 1.12 (inactive); in the assay with XIP peptide (Xip251-270), 0.904.
Consider `CCCC[C@@H](O)C1=C(COC)C[C@H]2C(=O)N(C)C(=O)[C@H]2[C@H]1CO`, for which the z-score is 0.798 in assay [1]; -3.7 (inactive) in assay [2]; -0.264 (inactive) in assay [3]; 1.04 (inactive) in assay [5]; -2.16 (inactive) in assay [6]; 2.43 (inactive) in assay [7]. In addition, the z-score in assay [8] was 0.964 (inactive); in [9] it was 1.3; in assay [12], -0.68; in assay [13], -1.8 (inactive); in [14], -0.476 (inactive); in assay [15], 0.0423 (inactive). Besides, the composite z-score in assay [4] is -1.43 (inactive); in assay [10] it was -0.109; in [11] it was -0.703 (inactive); in the assay on XIP peptide (Xip251-270) it was 0.336.
